According to PubChem BioAssay AID488896 (Broad Institute, 2010):
Hit rate of the full screen: of about 320,000 compounds, about 3,100 (0.97%) were called active. Many of the other results were omitted from the sample, so actives are more common in it than they were. Values without a mark were called inactive.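 The calls were made as follows: active = mean replicate inhibition of at least 70% and a set share of replicates each scoring 70 or more; inconclusive = meets just one of the two criteria; inactive = fails both criteria.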

Biological target: Scavenger receptor class B member 1 (Mus musculus) (UniProt Q61009)
Experiment: inhibitors of SR-BI mediated HDL lipid uptake, primary screen, ldlA[mSR-BI] cells, fluorescence, single point (AID 488896);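 also: 0% = median of neutral control wells and 100% = median of positive control wells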
Conditions: ldlA[mSR-BI] CHO cells, DiI-HDL uptake fluorescence, 3 h; at 12.5 µM; stronger effect = higher value

Chain of Scavenger receptor class B member 1 (Mus musculus) (Q61009 whole entry, looked up): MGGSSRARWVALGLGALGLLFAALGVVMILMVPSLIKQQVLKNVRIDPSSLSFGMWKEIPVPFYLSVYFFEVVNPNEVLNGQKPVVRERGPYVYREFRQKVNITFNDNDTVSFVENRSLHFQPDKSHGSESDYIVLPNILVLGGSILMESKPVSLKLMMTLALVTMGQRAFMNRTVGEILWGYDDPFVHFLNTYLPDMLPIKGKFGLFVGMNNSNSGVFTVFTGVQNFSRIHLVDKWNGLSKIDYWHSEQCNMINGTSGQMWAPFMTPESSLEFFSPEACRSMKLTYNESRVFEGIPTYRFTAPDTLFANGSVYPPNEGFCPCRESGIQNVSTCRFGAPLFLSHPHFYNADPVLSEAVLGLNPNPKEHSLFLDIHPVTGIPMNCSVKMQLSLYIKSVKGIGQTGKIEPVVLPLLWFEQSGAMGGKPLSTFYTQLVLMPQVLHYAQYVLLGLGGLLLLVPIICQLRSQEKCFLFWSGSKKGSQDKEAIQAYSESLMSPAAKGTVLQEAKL

SMILES	inhibition
CN(C(=O)c1cccc(NC(=O)Cc2ccc(NC(=O)C3CCCN(C(=O)C4CC4)C3)cc2)c1)C1CC1 (stereo not given)	70%
NC(=O)C1(Nc2ccc(-c3ccccc3)cc2)CCCC1	1.01%
CCOc1cc(NS(=O)(=O)c2ccc(OC)cc2)c(OCC)cc1NC(C)=O	-2.12%
CCN1CCN(c2c(Cl)cccc2NC(=O)c2ccc(Br)o2)CC1	33.7%
COc1cc2c(cc1OC)C(Cc1cc(OC)c(OC)cc1[N+](=O)[O-])=NCC2	-13%
O=C(N/N=C/c1ccccc1O)/C(=C/c1ccccc1)CCO	24.8%
CCOC(=O)C/C(C)=N\Nc1ccc([N+](=O)[O-])cc1[N+](=O)[O-]	-9.86%
CCN1C(=O)/C(=C\N2CCN(c3cccc(Cl)c3)CC2)SC1=S	8.1%
Cc1ccc2c(O)c(Cc3ccccc3)c(=O)[nH]c2n1	7.66%
CCCCN(C)CCC(=O)Nc1ccc(Cl)cc1	-5.92%
CNN/C(N=Cc1ccc([N+](=O)[O-])s1)=N\S(=O)(=O)c1cc(C)c(Cl)cc1SCc1ccccc1	-9.94%
CC(C)(C)C(=O)OCc1nc(-c2ccc(O)c(O)c2)cs1	-7.58%
COc1cc(C(=O)N2CCN(S(=O)(=O)c3ccc(C(C)C)cc3)CC2)ccc1OCC(=O)N1CCOCC1	-10.9%
O=C(NNc1c2ccccc2nc2ccccc12)c1cc2ccccc2cc1O	117% (active)
CCC(=O)Nc1nc(C)c(C(=O)Nc2cccc(Cl)c2)s1	49.6%
COc1ccc(NC(=O)c2cccc(NC(=O)c3ccco3)c2)c(OC)c1	75.7% (active)
CN(CCNC(=O)c1cc2c(-c3ccccc3F)nn(C)c2s1)C1CCCCC1	42%
COc1cc(OC)c(C(=O)NNC(=O)c2ccc(NS(=O)(=O)c3cccs3)cc2)cc1OC	-10.6%
NC(CSC1(c2ccccc2)c2ccccc2-c2ccccc21)C(=O)O (stereo not given)	-5.45%
CCCCC(=O)NC(c1ccc(OC)c(OC)c1)c1ccc2cccnc2c1O (stereo not given)	3.38%

SMILES	inhibition
C/C(=N\NC(=O)c1ccoc1C)c1ccccc1O	95.2% (active)
CCn1c(SCC(=O)N/N=C/C=C/c2ccccc2[N+](=O)[O-])nnc1-c1ccccc1	14.2%
O=C(CN1CCC(NC(=O)Nc2ccccc2)CC1)Nc1cccc([N+](=O)[O-])c1	30.9%
CC(NC(=O)c1ccccc1)C(=O)OCC(=O)Nc1cccc(S(=O)(=O)N2CCCC2)c1 (stereo not given)	-1.56%
COc1ccc(C)cc1Nc1nc(-c2c(C)[nH]c3ccccc23)cs1	77.1% (active)
O=C(Nc1ccc2ccccc2c1[N+](=O)[O-])c1ccccc1	14.4%
N#CC1(Nc2ccc(-c3ccc(Cl)cc3)cc2)CCCC1	5.44%
CC(=NNC(=O)c1ccncc1)c1ccc(Cl)c(Cl)c1	6.02%
COc1ccc(C(CNC(=O)c2cc(S(=O)(=O)Nc3cccc(C)c3)ccc2C)N2CCCC2)cc1 (stereo not given)	-20.9%
COC(=O)CC(CC(=O)OC)n1cccc1	-7.62%
CC1(C)Cc2cccc(OCC(N)=O)c2O1	10.8%
CCOc1ccc(-c2nnn(CC(=O)N3CCN(c4ccc(OC)cc4)CC3)n2)cc1OCC	82% (active)
COc1ccc(Cl)cc1C=CC=Nc1ccc(S(N)(=O)=O)cc1	-39.7%
CC(C)(C)OC(=O)N(Cc1ccccc1)Cc1ccc(OCc2cccc(NC(=O)c3ccccc3)c2)cc1	30.4%
CN1CCOC1c1ccc(C2OCCN2C)cc1 (stereo not given)	-6.99%
O=C1C=C(NS(=O)(=O)c2ccccc2)C(=O)c2ccccc21	-17.2%
O=C(CSc1nc2ccccc2[nH]1)N/N=C/C=C\c1ccccc1[N+](=O)[O-]	4.51%
Cc1cccc(C(=O)Nc2ccccc2N2CCN(c3ccc(F)cc3)CC2)c1	74.9% (active)
COc1cc(CN2CCC(C(N)=O)CC2)ccc1OCc1ccccc1	-14.9%
CCCC(=O)Nc1ccc(Cl)c(NC(=O)c2ccc(Br)o2)c1	70.8% (active)

SMILES	inhibition
CC(=O)OC1CCC2(C)C(=CCC3C4CC(=O)N(O)C(=O)C4(C)CCC32)C1 (stereo not given)	-19%
O=C(Nc1ccc(C(=O)O)cc1)/C(=C/c1ccc([N+](=O)[O-])cc1)NC(=O)c1ccccc1	-3.79%
Cc1ccc(C)c(NS(=O)(=O)c2ccc(OCC(=O)NCc3cccnc3)cc2)c1	-23.5%
COc1ccc(-c2nnn(CC(=O)N(CCO)C(C(=O)NC3CCCC3)c3ccc(F)cc3)n2)cc1 (stereo not given)	10.5%
Cn1c(=S)sc2ccc3ccccc3c21	5.87%
Cc1ccc(SCc2c(C(=O)N/N=C/c3cccnc3)nnn2-c2nonc2N)cc1	-5.04%
O=[N+]([O-])c1ccc(NS(=O)(=O)c2ccccc2)c(Cl)c1	-84.4%
O=C(NN=C1CCC(=NNC(=O)c2cccnc2)CC1)c1cccnc1	-14%
COc1ccc(-c2nc3c(s2)CCc2onc(-c4ccc(OC)cc4)c2-3)cc1	75.1% (active)
NC(=O)C1(N2CCCC2)CCN(Cc2ccccc2)CC1	-9.32%
Cc1ccc(SCc2c(C(=O)N/N=C/C3CC=CCC3)nnn2-c2nonc2N)cc1 (stereo not given)	-16.5%
Nc1nc(-c2ccccc2)cc(-c2ccccc2)n1	9.59%
Cn1cc(C(=O)c2ccc(Cl)cc2Cl)cc1C(=O)NN	25.2%
CCOc1cc2ccccc2cc1C(=O)Nc1ccccn1	58.6%
COc1ccc(NS(=O)(=O)c2ccc(N3CCOCC3)c(NC(=O)/C=C/C(=O)O)c2)cc1	-22.2%
O=[N+]([O-])c1cc(S(=O)(=O)Nc2cccc(Cl)c2)ccc1N=Nc1c(O)[nH]c2ccccc12	101% (active)
COc1ccc2sc(-c3ccc(N(C)C)cc3)c(-c3ccc4cc[nH]c4c3)c2c1	85% (active)
Cc1ccc(S(=O)(=O)n2oc(=O)c(C3CCCCC3)c2N)cc1	-8.19%
CC1CCCN(C(=O)Cn2c(=O)oc3cc(S(=O)(=O)N4CCCCC4C)ccc32)C1 (stereo not given)	-29.3%
CCOc1ccc(NC(=O)c2ccc(NC(=O)C3CCCO3)cc2)cc1 (stereo not given)	24.7%
